Compound activity: PubChem BioAssay, National Center for Advancing Translational Sciences (NCATS)
Only some compounds are listed: those with a hit (about 19% of all), similar ones and a draw of the others.
HT1080-NT tox – kills 2HG-producing HT-1080-NT fibrosarcoma cells; actives 1.6% (n = 360,000); HT-1080-NT fibrosarcoma viability, CellTiter-Glo ATP luminescence, 48 h; AID 686970; Potency, µM (doses to about 46.1 µM), for inactives: at the highest dose activity, negative = less viability, hits mostly cytotoxic;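 also: NT is the 2HG producing partner of a matched IDH1 knockdown line; potency is read from the fitted curve at half-maximal effect; 0% = DMSO-treated cells and -100% = media-only wells without cells; nearly all actives have a fitted effect of over 55% in size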
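Fibrosarcoma NT cells, 750 per well in 5% FBS RPMI, were exposed to compound for 48 hours. Viability: CellTiter-Glo luminescence.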
TDP1 cell CPT – growth inhibition of DT40 Tdp1-/-;hTDP1 cells with camptothecin (screen for TDP1 inhibitors); chicken DT40 Tdp1-/-;hTDP1 cells + 20 nM CPT, ATP luminescence, 48 h; Potency, µM (doses to about 46.2 µM), for the others: at the top dose activity change, negative = growth inhibition, most hits filed as inhibitors; actives 12% (n = 420,000); also: potency is read from the fitted curve at half-maximal effect; nearly all actives have a fitted effect of over 55% in size
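Chicken DT40 Tdp1-/- cells stably complemented with human TDP1 were seeded at 400 cells/well in medium containing 20 nM camptothecin, exposed to pin-transferred compounds, and grown at 37 °C for at least 48 hr. Viability was read as ATP luminescence.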
HT1080 IDH1KD tx – toxicity to HT-1080 IDH1 knockdown cells (counter line); Potency, µM (top dose mostly 46.1 µM), inactives show at the highest dose activity, negative = toxicity, usual class: cytotoxic; AID 686971; HT-1080 IDH1 knockdown viability, ATP luminescence, 48 h; actives 2% (n = 360,000);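 also: potency is read from the fitted curve at half-maximal effect; 0% = DMSO wells and -100% = cell-free medium wells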
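HT-1080-IDH1KD cells (IDH1 knocked down), 750/well in RPMI with 5% FBS, treated with compound 48 h at 37 degrees C. Viability by CellTiter-Glo luminescence, normalised to DMSO and no-cell wells; concentration-response curves classed.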
IL1B secr inh – blocks inflammasome-driven IL-1 beta release | THP-1 LPS/ATP IL-1B secretion, AlphaLISA, 16 h; stronger effect = lower value | activity change, % at 57.5 µM | actives 4.7% (n = 360,000) | AID 743279; in the data active = activity change below about -50%; inconclusive = mostly about -30% to -49%
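THP-1 cells pretreated 1 hr with compounds (up to 57.5 uM final), then stimulated with LPS (250 ng/mL final) plus ATP (1.25 mM final); secreted IL-1B measured by AlphaLISA after 16 hr, decreased signal indicating inhibition.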
DT40 TDP1 no CPT – qHTS for Inhibitors of human tyrosyl-DNA phosphodiesterase 1 (TDP1): qHTS in cells in absence of CPT; DT40 Tdp1-/- hTDP1 cells, no CPT, ATP luminescence, 48 h; Potency, µM (titrated, usually from 46.2 µM), for the others: top-dose activity change, negative = growth inhibition, hits mostly inhibitors; actives 15% (n = 420,000); AID 686978, 2013; also: potency is read from the fitted curve at half-maximal effect; nearly all actives have a fitted effect of over 55% in size
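Growth kinetics read by CellTiter-Glo luminescence after ≥48 hr at 37 °C. Cells: DT40 Tdp1-/- stably carrying human TDP1, 400 per well, compound exposure in the absence of CPT (DMSO vehicle).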
* marks the source's active call; other numbers are inactive results; ? = inconclusive; . = no result given; [ ] = remark or other dose. Unless noted, calls follow the shape of the dose curve; as a rule, active = well fitted curve in the direction sought with a large enough effect; inconclusive = small, poorly fitted or top-dose-only effect, or another doubt; inactive = no such curve, though single readings can be large; an effect the other way counts as inactive or inconclusive. Unless noted, % is scaled to controls: 0 for no effect and ±100 for the full control effect.

SMILES | HT1080-NT tox | TDP1 cell CPT | HT1080 IDH1KD tx | IL1B secr inh | DT40 TDP1 no CPT
COc1ccc2c(c1)O/C(=C\c1ccco1)C2=O | 3% | 6% | 10% | -17 | -14%
CCOC1=CC2=C(C(=O)C(Cl)=CC2=O)[C@@H]2CN(S(=O)(=O)c3ccc(C)cc3)[C@@H](c3ccccc3)[C@H]12 | ? | 1.2µM* | ? | 0 | 1.8µM*
S=C(NC1CC1)NC1CCCc2ccccc21 (configuration not stated) | -6% | 2% | -9% | -11 | -7%
CC1CCN(S(=O)(=O)c2ccc3nc(Nc4cccc(C(F)(F)F)c4)ccc3c2)CC1 | . | 18µM* | . | . | ?
Cc1ccccc1NC(=O)C1C2CCCC1C2c1ccccc1 (configuration not stated) | 0% | 18µM* | -4% | 5 | ?
COc1ccc(CC(=O)n2nc(-c3ccc(Cl)cc3)nc2NCc2ccco2)cc1 | 2%[9.24 µM] | ? | ? | 15 | 18µM*
O=c1c(-c2cccs2)nc2ccccc2n1C(CCc1ccccc1)c1nc2ccccc2[nH]1 (configuration not stated) | 9% | ? | -3% | -10 | ?
Cc1cccc(-c2nc(CN3CCCC(C(=O)NCc4ccc(Cl)cc4)C3)c(C)o2)c1 (configuration not stated) | . | -86% | . | . | 7.3µM*
CC(=O)c1cccc(-c2ccnc3c2CC(C(=O)NCC2CC2)O3)c1 (configuration not stated) | ? | 23µM* | ? | 65 | ?
Cc1cccc(C(=O)N2N=C(c3ccc(NS(C)(=O)=O)cc3)CC2c2cccs2)c1 (configuration not stated) | -12% | 23µM* | -20% | -20 | -19%
COc1ccc(CCN2C(=O)CCC3=C2CCC3=O)cc1OC | 24% | 3% | 22% | 3 | -9%
Cc1ccc(NC(=O)CCC(=O)N/N=C/c2ccccc2O)cc1 | ? | 10µM* | ? | 112 | 15µM*
COc1ccccc1C(=O)Nc1c(C(=O)N2CCN(C)CC2)oc2ccccc12 | 13% | -25% | 3% | -60* | -24%
O=c1c(-c2cc(F)cc(F)c2)nc2cnc(N3CCOCC3)nc2n1C1CC1 | . | -5% | . | . | -1%
O=C(NCCCN1CCOCC1)c1ccc(-n2nc(C(F)(F)F)cc2-c2cccs2)cc1 | ? | 18µM* | 23µM* | -87* | 18µM*
CCC(=O)Nc1ccc(NC(=O)CSc2nc3cc4c(cc3cc2C)CCC4)cc1 | -3% | ? | -10% | -15 | ?
COc1cc(C(C)=O)ccc1OCC(O)CN1CCN(c2ccccn2)CC1 (configuration not stated) | 0% | ? | 10% | -56* | -3%
CCCCOCCCNC(=O)C[C@@H]1C[C@@]2(C(=O)OCC)CCCC=C2N(Cc2ccco2)C1=O | 16% | -15% | ? | -3 | ?
O=C(NN=Cc1ccccc1Cl)c1ccc([N+](=O)[O-])cc1 | ? | 6% | 17% | -7 | 2%
Cc1cccc(Nc2c3c(nc4ncnn24)CCC3)c1 | -22% | -28% | -7% | 25 | ?
O=C(C[n+]1cc(-c2ccc(Cl)cc2)n2c1CCC2)N1c2ccccc2Sc2ccccc21 | -4% | 9.2µM* | -11% | -57* | 13µM*
COc1ccc(NC(=S)NC2CCN(Cc3ccccc3)CC2)cc1OC | 0% | -8% | -5% | -10 | ?
CCC(=O)n1nc(-c2ccc(Cl)cc2)nc1N | -4% | -11% | -5% | -14 | 2.6µM*
OC[C@H]1NC[C@H](O)[C@@H](O)[C@H]1O | . | -5% | . | . | -4%
COc1ccccc1N1CCN(c2nc(CNC(=O)c3sc(C)nc3C)nc3ccccc23)CC1 | . | 6.5µM* | . | . | 5.2µM*
SMILES | HT1080-NT tox | TDP1 cell CPT | HT1080 IDH1KD tx | IL1B secr inh | DT40 TDP1 no CPT
CCOc1ccc(N2C(=O)CC(SCc3nc4ccccc4[nH]3)C2=O)cc1 (configuration not stated) | -5% | 16µM* | 13% | 8 | ?
COc1ccccc1N1CCN(c2ncnc3c2nc2n3CCCC2)CC1 | . | 18µM* | . | . | 18µM*
Cc1ccc(C(=O)NCCCNc2ccc(C(F)(F)F)cc2[N+](=O)[O-])cc1 | -11% | -18% | -8% | 0 | ?
CC[C@H](C)/C=C(C)/C=C/C1=CC2=CC(=O)[C@]3(C)OC(=O)[C@@H](C(C)=O)[C@@H]3C2=CO1 | -7% | 2.1µM* | ? | 10 | -76%
CCC(=O)OCCNc1cc(Sc2nc3ccccc3s2)c2nonc2c1[N+](=O)[O-] | -58% | 1.6µM* | 2.8µM* | -14 | 2.1µM*
O=C1[C@@H]2Cc3c([nH]c4ccccc34)C(c3ccc([N+](=O)[O-])cc3)N2C(=O)CN1C1CC1 (some centres not stated) | ? | 2.6µM* | -24% | -21 | 4.6µM*
CC(C)CCN1CCN(Cc2cccc(C(F)(F)F)c2)CC1CCO (configuration not stated) | 10% | ? | -2% | 4 | ?
COc1ccccc1N(CC(=O)NCCSc1ccccc1)S(C)(=O)=O | 9% | -10% | -1% | 0 | -12%
COc1cccc(CNC(=O)CSc2nc(=O)n(Cc3ccncc3)c3c2CCC3)c1 | 9% | -5% | 2% | -5 | -1%
COc1ccc(C2/C=C\CC(OCc3ccccc3)CC(=O)N2Cc2cccc(F)c2)cc1 (configuration not stated) | -29% | 18µM* | ? | -18 | 21µM*
CCCOc1cc(NCc2ccccc2)c2ncn(C(C)C)c2c1 | -20% | ? | -20% | ? | ?
COc1ccc2oc(=O)cc(-c3cc4cccc(OC)c4o3)c2c1 | 8% | -9% | 3% | 26 | 5%
CCC(=O)NC(=S)Nc1ccc(NC(=O)COc2ccc(Cl)c(C)c2)cc1 | -7% | 13µM* | -13% | 2 | 16µM*
CC(=O)NCCNC(=O)C1(C)Cc2c(-c3ccc(NC(C)=O)cc3)ccnc2O1 (configuration not stated) | 6% | -1% | 25% | 29 | ?
Oc1ccc(N=Nc2cccc(C(F)(F)F)c2)cc1C=Nc1ccc(N2CCOCC2)cc1 | -3% | 23µM* | -1% | 42 | 18µM*
O=C(NCCN1CCCC1)c1cc(-c2ccncc2)nc2ccc(S(=O)(=O)N3CCOCC3)cc12 | 4% | 6% | 15% | -1 | 3%
CCCN1CNc2c(c(=O)[nH]c(=S)n2CCc2cccc(Cl)c2)C1 | 3% | ? | 13% | . | ?
Cc1cc(C)c(S(=O)(=O)Nc2ccc3c(c2)CCC3)c(C)c1 | 23µM* | ? | ? | ? | 18µM*
CN(C(=O)COC(=O)C(C)(C)Oc1ccc(Cl)cc1)c1c(N)n(Cc2ccccc2)c(=O)[nH]c1=O | 0% | -25% | -2% | -1 | ?
Clc1ccccc1OCCNc1nc(NCC2CC2)nc2ccsc12 | ? | 16µM* | 18µM* | -16 | 8.2µM*
COc1cccc(C(=O)Nc2cc3cc(OC)ccc3oc2=O)c1 | . | -31% | . | . | 1%
Cc1cc2ccccc2n1-c1ccc(C(=O)N2CCC(C(=O)NCc3ccccc3Cl)CC2)s1 | . | 16µM* | . | . | -97%
